Hits are enriched below; roughly 0.87% of the tested compounds scored in any of these assays.
sEH activator: soluble epoxide hydrolase activators, primary screen, biochemical, human sEH; purified human sEH enzymatic activity, activator screen; activation, % at 2 µM; actives 0.04% (n = 91,000); in the data active means activation above about 37%
Target sequence (P34913 whole entry, looked up): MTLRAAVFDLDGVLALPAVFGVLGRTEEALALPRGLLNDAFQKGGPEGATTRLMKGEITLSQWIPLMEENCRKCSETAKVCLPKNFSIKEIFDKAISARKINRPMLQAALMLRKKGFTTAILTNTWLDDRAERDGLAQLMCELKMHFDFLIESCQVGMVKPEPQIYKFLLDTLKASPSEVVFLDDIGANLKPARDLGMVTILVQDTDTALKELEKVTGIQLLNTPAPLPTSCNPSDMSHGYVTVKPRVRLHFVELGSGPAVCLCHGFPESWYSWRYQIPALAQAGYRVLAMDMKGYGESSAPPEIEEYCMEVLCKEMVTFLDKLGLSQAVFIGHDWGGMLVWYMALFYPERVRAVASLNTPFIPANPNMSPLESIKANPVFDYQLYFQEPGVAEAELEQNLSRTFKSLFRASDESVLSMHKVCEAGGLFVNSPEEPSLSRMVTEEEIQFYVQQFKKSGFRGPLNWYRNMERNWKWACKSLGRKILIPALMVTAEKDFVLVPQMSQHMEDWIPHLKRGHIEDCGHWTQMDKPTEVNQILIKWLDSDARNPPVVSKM
Candida biofilm: clotrimazole potentiators killing Candida biofilms, primary screen, with clotrimazole, Alamar Blue; C. albicans biofilm + clotrimazole; AID 834, 2007; actives 0.14% (n = 85,000); inhibition, % at 6 µM;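 active means inhibition above 20%; inactive means inhibition below 20%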;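 further: preformed 24 hr biofilms exposed to compound for 48 hr; 0% = biofilm without compound and 100% = blank killed by clotrimazole plus chlorhexidine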
MRP1 act: H69AR viability gain despite doxorubicin, primary screen, MRP-1 activator project, H69AR cells, CellTiter-Glo; viability rescue; viability increase, % at 10 µM; actives 0.61% (n = 140,000);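 active means viability gain under doxorubicin at or above a set limit, the compound median plus 3 SD, cut at about 4.7% in these data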;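 further: MRP-1 overexpressing cells given doxorubicin 25 µM after compound pretreatment; 18-22 h compound pretreatment then 72 h with doxorubicin before readout; 0% = doxorubicin-only wells and 100% = vehicle-treated cells without doxorubicin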
sEH inh: soluble epoxide hydrolase inhibitors, primary screen, biochemical, human sEH; Bifunctional epoxide hydrolase 2 (Homo sapiens), P34913; recombinant human sEH enzymatic activity assay; AID 707, 2007; actives 0.34% (n = 91,000); inhibition, % at 2 µM; in the data active means inhibition above about 80%
MRP reversal: reversal of MRP1-mediated doxorubicin resistance, primary screen, H69AR cells, doxorubicin co-treatment; actives 0.04% (n = 85,000); differential viability (reversal), % at 10 µM; H69AR cells + 2 uM doxorubicin, CellTiter-Glo, 72 h; AID 602, 2007;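 active means viability drop by adding the cancer drug above about 55%, with treated viability meeting a 40% cutoff, limit read from the data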;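 further: viability without doxorubicin minus viability with 2 µM doxorubicin for each compound; larger differential means the compound sensitizes cells more to doxorubicin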
* marks the source's active call; other numbers are inactive results; . = no result given.

SMILES	sEH activator	Candida biofilm	MRP1 act	sEH inh	MRP reversal
O=C(O)c1cn(C2CC2)c2cc(N3CCOCC3)c(F)cc2c1=O	-2	10	.	7	10
COc1ccccc1NC(=O)CSC1=NCCN1	.	.	50*	.	.
CCC(C)c1ccc(NC(=O)c2cccs2)cc1 (stereo not given)	-90	2	3	90*	-3
COc1ccc(-n2c(Cc3cccn3C)nnc2SCC(=O)NC2CCCCC2)cc1	.	64*	-1	.	12
O=C(Nc1ccc(F)c(F)c1)NC1CCCCC1	-90	8	-4	90*	-12
Nc1c(C(=O)NCc2ccccc2)nnn1Cc1ccccc1	9	9	0	-7	6
Cc1ccc(N(C)S(=O)(=O)c2cccc(C(=O)Oc3ccc4c(C)cc(=O)oc4c3)c2)cc1	.	.	4.8*	.	.
Cc1nn(C)c(C(=O)N2CCOCC2)c1Cl	.	.	-1	.	.
Cc1ccc2[nH]c(=O)c(C(c3nnnn3C3CCCC3)N3CCCc4ccccc43)cc2c1 (stereo not given)	0	1	19*	1	-20
O=C1c2ccsc2SCCN1Cc1ccc(Cl)cc1Cl	1	7	-4	-4	22
COc1ccc(C(=O)c2cnc(/N=C/N(C)C)s2)cc1	.	.	-1	.	.
COc1ccccc1NC(=O)c1sc2nc(-c3ccco3)ccc2c1N	11	5	8.3*	-10	-13
CCN(CC)c1cc2nc(C)n(Cc3ccccc3)c(=O)c2cc1NC(=O)C1CC1	5	3	4.8*	-2	-6
COc1ccc(-c2[nH]ncc2-c2cnn(-c3ccccc3)c2)c(O)c1	3	.	46*	-4	.
CCOC(=O)c1ccc(N2C(=O)c3n[nH]c(C)c3C2c2ccc(OC)cc2OC)cc1 (stereo not given)	-3	3	9.4*	1	1
O=C(CN1C(=O)NC2(CCc3ccccc3C2)C1=O)Nc1ccc(F)cc1 (stereo not given)	.	.	3	.	.
OC(CNC1CCCCC1)COCCOc1ccc(Br)cc1 (stereo not given)	.	.	-5	.	.
Cc1cc(C)cc(NC(=O)c2oc3ccccc3c2COc2ccccc2)c1	.	.	5.2*	.	.
CC(C)[C@H](NC(=O)NC1CCCC1)C(=O)O	19	3	-1	-20	-3
CCOc1ccc(-c2nc(C#N)c(N3CCCCCC3)o2)cc1	9	21*	5.7*	-9	-10
O=C(O)C1C2CCC(O2)C1C(=O)Nc1cnn(Cc2ccccc2)c1 (stereo not given)	10	2	-3	-9	16
Cc1ccc(C2=NN(CCC(=O)NCc3ccc4c(c3)OCO4)C(=O)CC2)cc1	.	.	-1	.	.
CC1=CC(=O)C=C(C)C1=NOC(=O)c1cccc([N+](=O)[O-])c1	13	86*	-4	-16	4
O=C(Nc1cnn(Cc2ccccc2)c1)NC12CC3CC(CC(C3)C1)C2	-92	.	-2	92*	.
COc1ccccc1C1CC(c2ccc(Cl)cc2)Nc2ncnn21 (stereo not given)	-4	1	4.8*	2	-12
SMILES	sEH activator	Candida biofilm	MRP1 act	sEH inh	MRP reversal
O=[N+]([O-])c1ccc(O)c(N=Cc2sc3ccccc3c2O)c1	.	.	5.5*	.	.
Cc1ccccc1NC(=O)COc1nsnc1N1CCOCC1	26	1	0	-26	-4
CC(=O)Nc1ccc(/C(C)=N/NC(=O)c2ccccc2Cl)cc1	.	.	0	.	.
CC(Cc1cccs1)NC(=O)Nc1ccc(Cl)c(Cl)c1 (stereo not given)	-90	9	-2	90*	0
COc1ccc(NC(=O)CSc2nnc(CNC(=O)COc3ccc(Cl)cc3)o2)c(OC)c1	9	4	4	-5	16
COc1ccc(CNC(=O)COC(=O)c2cnccn2)cc1	-1	0	-1	1	6
O=C(Nc1ccccc1Cl)c1cccc(NS(=O)(=O)c2ccccc2)c1	-2	.	0	4	.
CCn1c(C)cc(/C=C2\NC(=O)N(Cc3ccc(Cl)cc3)C2=O)c1C	27	.	9.5*	-26	.
CCCCN(C(=O)c1cc2ccccc2o1)c1c(N)n(CCC)c(=O)[nH]c1=O	.	.	-1	.	.
CCCCCOc1ccc(CSc2ncn[nH]2)cc1	-9	7	6.3*	9	18
Cc1ccc(C(=O)Nc2ccc3cn[nH]c3c2)cc1S(=O)(=O)N1CCCCC1	-39	7	-4	39	-25
O=C(NCc1ccccc1)NC1CCCCC1	-58	9	-1	58	0
O=C(Nc1ccc(NC(=O)c2sc3ccccc3c2Cl)cc1)c1ccco1	.	.	-6	.	.
CCN1C(=O)N/C(=C/c2cc(C)n(Cc3ccccc3)c2C)C1=O	.	.	-1	.	.
COC(=O)c1ccc(NCCC(=O)O)cc1	.	.	1	.	.
CCc1nnc(NC(=O)C2Cc3ccccc3CN2S(=O)(=O)c2ccc(C)cc2)s1 (stereo not given)	0	1	-1	2	-22
O=C(O)c1ccccc1-c1nc2ccccc2n1-c1ccccc1	.	.	-1	.	.
CC(C)(Oc1ccc(Cl)cc1)C(=O)NC1=NN(c2ccccc2)C(=O)C1	.	.	1	.	.
CCCc1cc(-c2nc(-c3ccc(Br)cc3)cs2)ccn1	.	.	5.0*	.	.
O=C(CSc1nc2c(c(=O)n1-c1ccc(Cl)cc1)SCC2)Nc1nccs1	.	5	-2	.	-1
CCn1nc(CC(=O)Nc2ccc(-n3cnnn3)c(OC)c2)c2ccccc2c1=O	-35	1	-3	38	8
CCCCCCCCC(=O)NCCOc1ccc(OC)cc1	.	.	-3	.	.
CCn1nc(CC(=O)Nc2ccc(-n3cnnn3)c(C)c2)c2ccccc2c1=O	-92	8	-2	93*	3
COc1ccc(C2CCCN2C(=O)Nc2ccc(Cl)cc2)cc1OC (stereo not given)	-95	11	2	95*	6
CCCC(=O)c1ccc(N2CCOCC2)c(F)c1	-2	.	-2	5	.
SMILES	sEH activator	Candida biofilm	MRP1 act	sEH inh	MRP reversal
Cc1ccc(OCCN2CCN(C(=O)CCC(=O)Nc3nnc(C(C)C)s3)CC2)cc1	-8	1	0	8	11
Cc1ccccc1NC(=O)CSCc1nc(N)nc(Nc2ccccc2C)n1	.	.	-3	.	.
CC1=CCC2COC(c3ccc[n+](Cc4ccccc4)c3)C1C2 (stereo not given)	.	.	-1	.	.
CC(NC(=O)c1sc2ccccc2c1Cl)C1CCCO1 (stereo not given)	.	.	1	.	.
COc1ccccc1NC(=O)CSC(N)=O	1	7	5.6*	-2	-27
CC(Cc1cccs1)NC(=O)Nc1ccc(Cl)cc1 (stereo not given)	-86	.	3	87*	.
O=C(Nc1ccc(OC(F)F)cc1)Nc1cccc(C(F)(F)F)c1	-86	6	-3	86*	-1
